# In PMC7862700, “An all-to-all approach to the identification of sequence-specific readers for epigenetic DNA modifications on cytosine”:
# What was measured:
# Test in all cases: DAPPL (digital affinity profiling via proximity ligation, sequencing); 10 mM Tris-HCl pH 7.5, 50 mM NaCl, 1 mM DTT, 4% glycerol, room temperature, 30 min; GST-TFs on glutathione beads, 16-mer random dsDNA library, 0.1% formaldehyde crosslink after washing; high values mean tight binding
# [1] = molecular target: T1, FLI1 (Homo sapiens, UniProt Q01543 1-452); conditions: protein: recombinant; tags: N-terminal GST; dsDNA, one strand shown
# T1 sequence: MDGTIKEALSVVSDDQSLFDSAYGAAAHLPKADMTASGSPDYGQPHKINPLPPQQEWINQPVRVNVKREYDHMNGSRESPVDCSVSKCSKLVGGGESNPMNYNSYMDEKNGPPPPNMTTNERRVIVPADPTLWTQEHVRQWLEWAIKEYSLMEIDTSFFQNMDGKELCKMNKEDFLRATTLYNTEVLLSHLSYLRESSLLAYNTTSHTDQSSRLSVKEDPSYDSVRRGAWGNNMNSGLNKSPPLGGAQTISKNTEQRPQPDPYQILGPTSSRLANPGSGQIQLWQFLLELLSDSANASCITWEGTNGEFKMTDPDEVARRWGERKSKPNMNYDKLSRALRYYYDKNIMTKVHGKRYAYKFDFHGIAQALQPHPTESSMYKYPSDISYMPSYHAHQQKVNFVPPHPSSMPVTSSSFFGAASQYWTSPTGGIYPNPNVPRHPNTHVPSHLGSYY
# In short: (§1)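 GST fusions of human transcription factors were expressed in yeast and captured with glutathione beads. Once given DNA barcodes and pooled alongside a tag-only sample, they were incubated for 30 min at room temperature with 200 nmole of a random double-stranded 16-mer DNA library in Tris/NaCl/DTT/glycerol buffer, then washed, crosslinked (0.1% formaldehyde), proximity-ligated, PCR-amplified and sequenced on an Illumina NextSeq500. The binding signal of each hexamer is its read frequency for a factor divided by its frequency for the tag-only sample.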
# [2] = molecular target: T2, ELK1 (Homo sapiens, UniProt P19419 1-428); conditions: protein: recombinant; tags: N-terminal GST; dsDNA, one strand shown
# T2 sequence: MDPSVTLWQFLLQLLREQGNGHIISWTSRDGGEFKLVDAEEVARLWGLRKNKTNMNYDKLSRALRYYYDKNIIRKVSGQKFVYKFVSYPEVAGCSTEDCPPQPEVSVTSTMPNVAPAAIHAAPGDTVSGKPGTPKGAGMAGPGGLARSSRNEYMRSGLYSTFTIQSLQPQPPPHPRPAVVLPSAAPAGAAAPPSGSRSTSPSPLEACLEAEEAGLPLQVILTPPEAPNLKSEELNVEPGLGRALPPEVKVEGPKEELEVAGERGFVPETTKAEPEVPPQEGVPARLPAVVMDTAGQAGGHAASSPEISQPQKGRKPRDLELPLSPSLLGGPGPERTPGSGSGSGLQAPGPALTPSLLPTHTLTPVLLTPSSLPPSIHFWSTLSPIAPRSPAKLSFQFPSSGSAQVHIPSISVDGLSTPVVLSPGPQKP
# In short: as §1
# [3] = molecular target: T3, GABPA (Homo sapiens, UniProt Q06546 1-454); conditions: protein: recombinant; tags: N-terminal GST; dsDNA, one strand shown
# T3 sequence: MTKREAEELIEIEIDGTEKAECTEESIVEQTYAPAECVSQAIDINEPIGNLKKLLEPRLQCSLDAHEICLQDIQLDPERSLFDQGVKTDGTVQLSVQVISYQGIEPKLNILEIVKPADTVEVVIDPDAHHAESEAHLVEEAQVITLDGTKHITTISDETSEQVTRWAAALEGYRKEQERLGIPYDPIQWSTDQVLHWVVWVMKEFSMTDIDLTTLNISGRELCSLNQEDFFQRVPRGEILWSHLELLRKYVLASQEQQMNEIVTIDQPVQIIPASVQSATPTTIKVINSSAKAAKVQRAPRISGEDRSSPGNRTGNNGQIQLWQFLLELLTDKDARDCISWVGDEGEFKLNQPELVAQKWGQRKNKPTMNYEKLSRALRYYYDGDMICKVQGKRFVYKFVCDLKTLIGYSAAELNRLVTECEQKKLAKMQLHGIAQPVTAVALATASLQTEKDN
# In short: as §1
# [4] = molecular target: T4, ERG (Homo sapiens, UniProt P11308 1-479); conditions: protein: recombinant; tags: N-terminal GST; dsDNA, one strand shown
# T4 sequence: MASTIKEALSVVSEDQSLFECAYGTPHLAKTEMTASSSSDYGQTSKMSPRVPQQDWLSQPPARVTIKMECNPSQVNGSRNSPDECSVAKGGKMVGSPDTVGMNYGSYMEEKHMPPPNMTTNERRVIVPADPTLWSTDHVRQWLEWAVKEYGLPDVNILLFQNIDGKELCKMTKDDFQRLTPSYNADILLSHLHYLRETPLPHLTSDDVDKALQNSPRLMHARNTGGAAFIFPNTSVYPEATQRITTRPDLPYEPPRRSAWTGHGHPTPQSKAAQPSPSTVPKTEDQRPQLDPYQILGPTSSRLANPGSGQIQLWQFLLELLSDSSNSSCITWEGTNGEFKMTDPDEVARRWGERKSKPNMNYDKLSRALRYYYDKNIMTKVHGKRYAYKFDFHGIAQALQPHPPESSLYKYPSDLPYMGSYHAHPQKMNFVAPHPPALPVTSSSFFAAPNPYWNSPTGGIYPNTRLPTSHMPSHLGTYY
# In short: as §1
# [5] = molecular target: ELF1 (Homo sapiens, UniProt P32519 1-619); conditions: protein: recombinant; tags: N-terminal GST; dsDNA, one strand shown
# In short: as §1
# [6] = molecular target: T5, EHF (Homo sapiens, UniProt Q9NZC4 1-300); conditions: protein: recombinant; tags: N-terminal GST; dsDNA, one strand shown
# T5 sequence: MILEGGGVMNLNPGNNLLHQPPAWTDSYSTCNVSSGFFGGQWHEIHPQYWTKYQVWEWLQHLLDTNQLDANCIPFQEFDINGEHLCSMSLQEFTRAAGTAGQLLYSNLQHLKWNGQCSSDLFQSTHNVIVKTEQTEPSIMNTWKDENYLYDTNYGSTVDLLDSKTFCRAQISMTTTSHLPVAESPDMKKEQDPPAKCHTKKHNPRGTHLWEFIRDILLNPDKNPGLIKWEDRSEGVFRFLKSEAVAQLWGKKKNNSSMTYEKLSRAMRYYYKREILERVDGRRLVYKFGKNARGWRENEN
# In short: as §1
# [7] = molecular target: SPI1 (Homo sapiens, UniProt P17947 1-270); conditions: protein: recombinant; tags: N-terminal GST; dsDNA, one strand shown
# In short: as §1
# [8] = molecular target: SPIB (Homo sapiens, UniProt Q01892 1-262); conditions: protein: recombinant; tags: N-terminal GST; dsDNA, one strand shown
# In short: as §1
# [9] = molecular target: T6, ELK3 (Homo sapiens, UniProt P41970 1-407); conditions: protein: recombinant; tags: N-terminal GST; dsDNA, one strand shown
# T6 sequence: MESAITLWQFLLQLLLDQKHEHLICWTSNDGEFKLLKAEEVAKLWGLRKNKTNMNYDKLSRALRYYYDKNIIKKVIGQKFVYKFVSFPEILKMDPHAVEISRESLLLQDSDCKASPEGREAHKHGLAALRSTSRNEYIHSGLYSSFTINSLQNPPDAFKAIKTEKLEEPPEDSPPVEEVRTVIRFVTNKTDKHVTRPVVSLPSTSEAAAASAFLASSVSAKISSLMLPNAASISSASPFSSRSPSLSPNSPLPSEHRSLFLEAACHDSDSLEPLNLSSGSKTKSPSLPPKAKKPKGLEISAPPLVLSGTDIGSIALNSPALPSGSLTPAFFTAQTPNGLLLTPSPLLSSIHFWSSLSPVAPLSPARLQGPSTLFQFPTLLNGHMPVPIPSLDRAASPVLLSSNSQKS
# In short: as §1
# [10] = molecular target: T7, FEV (Homo sapiens, UniProt Q99581 1-238); conditions: protein: recombinant; tags: N-terminal GST; dsDNA, one strand shown
# T7 sequence: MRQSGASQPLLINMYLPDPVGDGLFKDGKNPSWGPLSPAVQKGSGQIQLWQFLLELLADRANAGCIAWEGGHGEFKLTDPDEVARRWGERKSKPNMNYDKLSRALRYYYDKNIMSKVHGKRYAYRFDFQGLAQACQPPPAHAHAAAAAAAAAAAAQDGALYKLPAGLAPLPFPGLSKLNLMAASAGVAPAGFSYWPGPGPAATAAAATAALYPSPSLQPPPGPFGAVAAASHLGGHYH
# In short: as §1
# [11] = molecular target: ETV5 (Homo sapiens, UniProt P41161 1-510); conditions: protein: recombinant; tags: N-terminal GST; dsDNA, one strand shown
# In short: as §1
# [12] = molecular target: HSF1 (Homo sapiens, UniProt Q00613 1-529); conditions: protein: recombinant; tags: N-terminal GST; chain copies: 3; dsDNA, one strand shown
# In short: as §1
# [13] = molecular target: T8, SPIC (Homo sapiens, UniProt Q8N5J4 1-248); conditions: protein: recombinant; tags: N-terminal GST; dsDNA, one strand shown
# T8 sequence: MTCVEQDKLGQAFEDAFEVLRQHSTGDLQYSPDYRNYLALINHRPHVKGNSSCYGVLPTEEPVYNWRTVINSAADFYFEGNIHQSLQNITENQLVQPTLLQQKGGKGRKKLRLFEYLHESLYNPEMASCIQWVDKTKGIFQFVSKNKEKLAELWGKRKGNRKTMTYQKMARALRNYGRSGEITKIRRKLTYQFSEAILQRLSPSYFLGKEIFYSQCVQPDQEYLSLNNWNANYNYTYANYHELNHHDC
# In short: as §1
# [14] = molecular target: ELF4 (Homo sapiens, UniProt Q99607 1-663); conditions: protein: recombinant; tags: N-terminal GST; dsDNA, one strand shown
# In short: as §1
# [15] = molecular target: T9, ELK4 (Homo sapiens, UniProt P28324-2 1-405); conditions: protein: recombinant; tags: N-terminal GST; dsDNA, one strand shown
# T9 sequence: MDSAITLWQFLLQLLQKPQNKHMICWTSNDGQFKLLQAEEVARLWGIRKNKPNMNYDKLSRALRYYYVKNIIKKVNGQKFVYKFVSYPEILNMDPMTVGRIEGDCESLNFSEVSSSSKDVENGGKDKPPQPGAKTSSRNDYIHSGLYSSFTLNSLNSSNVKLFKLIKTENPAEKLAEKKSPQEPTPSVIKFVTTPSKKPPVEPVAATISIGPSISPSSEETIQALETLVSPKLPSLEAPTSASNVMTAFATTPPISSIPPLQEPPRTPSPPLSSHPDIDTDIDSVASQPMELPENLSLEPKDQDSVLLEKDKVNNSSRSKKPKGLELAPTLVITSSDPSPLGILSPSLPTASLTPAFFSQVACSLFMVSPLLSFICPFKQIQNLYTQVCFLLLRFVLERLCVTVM
# In short: as §1
# [16] = molecular target: T10, ETV2 (Homo sapiens, UniProt O00321 1-342); conditions: protein: recombinant; tags: N-terminal GST; dsDNA, one strand shown
# T10 sequence: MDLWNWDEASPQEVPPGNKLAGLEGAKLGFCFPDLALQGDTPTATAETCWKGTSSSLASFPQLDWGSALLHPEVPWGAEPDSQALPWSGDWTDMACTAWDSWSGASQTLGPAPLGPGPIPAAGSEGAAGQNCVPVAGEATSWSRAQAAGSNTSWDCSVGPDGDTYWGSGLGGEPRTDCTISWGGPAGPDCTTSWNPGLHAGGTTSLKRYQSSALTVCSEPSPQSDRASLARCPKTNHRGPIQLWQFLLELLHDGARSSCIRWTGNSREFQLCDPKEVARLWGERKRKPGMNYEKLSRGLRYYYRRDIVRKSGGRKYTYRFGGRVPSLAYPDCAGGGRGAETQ
# In short: as §1
# [17] = molecular target: T11, ELF3 (Homo sapiens, UniProt P78545 1-371); conditions: protein: recombinant; tags: N-terminal GST; dsDNA, one strand shown
# T11 sequence: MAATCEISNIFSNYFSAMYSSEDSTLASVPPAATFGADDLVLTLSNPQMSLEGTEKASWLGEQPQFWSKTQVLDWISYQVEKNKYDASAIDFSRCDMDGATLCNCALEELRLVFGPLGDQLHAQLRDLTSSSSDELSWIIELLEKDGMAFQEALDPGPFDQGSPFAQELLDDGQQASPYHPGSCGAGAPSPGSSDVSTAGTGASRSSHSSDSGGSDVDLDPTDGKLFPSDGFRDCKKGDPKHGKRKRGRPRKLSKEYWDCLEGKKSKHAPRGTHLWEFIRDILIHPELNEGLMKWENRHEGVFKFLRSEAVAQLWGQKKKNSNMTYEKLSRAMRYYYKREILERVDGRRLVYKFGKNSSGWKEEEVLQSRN
# In short: as §1
# [18] = molecular target: CRX (Homo sapiens, UniProt O43186 1-299); conditions: protein: recombinant; tags: N-terminal GST; dsDNA, one strand shown
# In short: as §1
# [19] = molecular target: ETV1 (Homo sapiens, UniProt P50549 1-477); conditions: protein: recombinant; tags: N-terminal GST; dsDNA, one strand shown
# In short: as §1
# ETV1, sequence (P50549 whole entry): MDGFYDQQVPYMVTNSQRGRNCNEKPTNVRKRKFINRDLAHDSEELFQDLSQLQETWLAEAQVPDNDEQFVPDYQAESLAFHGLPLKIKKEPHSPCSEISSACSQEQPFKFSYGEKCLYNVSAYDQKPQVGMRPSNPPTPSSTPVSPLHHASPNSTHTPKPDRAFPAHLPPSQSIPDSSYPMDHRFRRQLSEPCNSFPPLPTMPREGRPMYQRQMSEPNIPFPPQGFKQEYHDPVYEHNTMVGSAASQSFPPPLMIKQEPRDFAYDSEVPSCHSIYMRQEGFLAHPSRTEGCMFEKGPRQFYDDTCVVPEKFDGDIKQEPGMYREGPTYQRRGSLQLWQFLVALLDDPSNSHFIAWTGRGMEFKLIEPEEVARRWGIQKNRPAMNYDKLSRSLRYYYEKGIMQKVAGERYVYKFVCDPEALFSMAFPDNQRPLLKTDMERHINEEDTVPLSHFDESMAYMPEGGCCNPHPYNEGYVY
# ELF1, sequence (P32519 whole entry): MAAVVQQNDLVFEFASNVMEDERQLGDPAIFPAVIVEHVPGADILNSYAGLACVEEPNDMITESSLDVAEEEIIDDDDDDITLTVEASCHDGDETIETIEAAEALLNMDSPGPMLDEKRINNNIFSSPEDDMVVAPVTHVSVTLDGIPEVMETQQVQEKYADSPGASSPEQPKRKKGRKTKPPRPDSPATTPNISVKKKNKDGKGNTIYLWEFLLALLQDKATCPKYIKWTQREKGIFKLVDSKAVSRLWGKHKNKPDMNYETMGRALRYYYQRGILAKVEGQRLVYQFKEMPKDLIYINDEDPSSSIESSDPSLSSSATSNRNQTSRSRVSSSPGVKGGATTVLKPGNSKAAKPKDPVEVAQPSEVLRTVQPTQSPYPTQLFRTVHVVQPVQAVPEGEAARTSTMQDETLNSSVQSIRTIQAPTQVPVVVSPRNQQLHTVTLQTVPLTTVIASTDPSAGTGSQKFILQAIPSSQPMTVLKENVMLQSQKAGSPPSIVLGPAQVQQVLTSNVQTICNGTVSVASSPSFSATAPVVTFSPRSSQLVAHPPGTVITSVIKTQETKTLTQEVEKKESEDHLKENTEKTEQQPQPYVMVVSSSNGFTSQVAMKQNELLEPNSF
# ELF4, sequence (Q99607 whole entry): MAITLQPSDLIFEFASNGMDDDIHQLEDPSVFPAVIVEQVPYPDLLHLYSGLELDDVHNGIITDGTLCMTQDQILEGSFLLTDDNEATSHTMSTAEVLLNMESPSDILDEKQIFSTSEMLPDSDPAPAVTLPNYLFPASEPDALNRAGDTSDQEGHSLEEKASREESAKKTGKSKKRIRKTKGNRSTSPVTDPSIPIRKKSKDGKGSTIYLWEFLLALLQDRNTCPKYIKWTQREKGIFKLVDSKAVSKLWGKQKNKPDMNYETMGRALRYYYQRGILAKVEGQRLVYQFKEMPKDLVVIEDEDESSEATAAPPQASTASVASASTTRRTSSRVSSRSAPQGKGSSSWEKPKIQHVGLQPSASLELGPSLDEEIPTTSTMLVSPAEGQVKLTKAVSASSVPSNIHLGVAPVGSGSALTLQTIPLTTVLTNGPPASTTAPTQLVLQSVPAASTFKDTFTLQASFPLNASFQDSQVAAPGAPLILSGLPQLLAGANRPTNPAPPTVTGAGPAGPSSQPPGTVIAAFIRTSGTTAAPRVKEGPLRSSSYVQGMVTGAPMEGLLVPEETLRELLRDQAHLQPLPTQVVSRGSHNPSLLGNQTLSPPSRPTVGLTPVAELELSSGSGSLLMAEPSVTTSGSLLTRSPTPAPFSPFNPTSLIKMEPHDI
# SPIB, sequence (Q01892 whole entry): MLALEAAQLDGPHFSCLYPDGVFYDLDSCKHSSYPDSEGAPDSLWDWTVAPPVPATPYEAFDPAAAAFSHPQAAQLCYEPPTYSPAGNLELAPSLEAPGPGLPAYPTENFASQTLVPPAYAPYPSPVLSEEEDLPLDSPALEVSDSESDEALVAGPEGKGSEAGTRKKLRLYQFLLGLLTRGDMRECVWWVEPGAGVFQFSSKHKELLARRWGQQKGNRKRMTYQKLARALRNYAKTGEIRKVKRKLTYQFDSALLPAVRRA
# HSF1, sequence (Q00613 whole entry): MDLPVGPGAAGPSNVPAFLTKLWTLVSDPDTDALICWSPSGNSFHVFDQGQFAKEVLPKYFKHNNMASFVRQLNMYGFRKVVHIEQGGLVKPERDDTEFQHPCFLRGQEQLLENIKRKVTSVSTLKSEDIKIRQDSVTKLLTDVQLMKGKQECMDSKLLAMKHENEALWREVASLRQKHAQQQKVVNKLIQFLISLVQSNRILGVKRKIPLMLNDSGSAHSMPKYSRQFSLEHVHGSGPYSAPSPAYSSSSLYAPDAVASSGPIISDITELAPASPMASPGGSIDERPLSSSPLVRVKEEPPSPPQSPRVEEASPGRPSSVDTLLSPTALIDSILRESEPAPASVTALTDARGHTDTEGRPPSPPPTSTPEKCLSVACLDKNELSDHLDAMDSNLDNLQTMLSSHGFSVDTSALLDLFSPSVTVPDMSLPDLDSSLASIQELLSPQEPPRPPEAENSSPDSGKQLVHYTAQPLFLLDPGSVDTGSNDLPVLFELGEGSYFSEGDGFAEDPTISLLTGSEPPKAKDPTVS
# CRX, sequence (O43186 whole entry): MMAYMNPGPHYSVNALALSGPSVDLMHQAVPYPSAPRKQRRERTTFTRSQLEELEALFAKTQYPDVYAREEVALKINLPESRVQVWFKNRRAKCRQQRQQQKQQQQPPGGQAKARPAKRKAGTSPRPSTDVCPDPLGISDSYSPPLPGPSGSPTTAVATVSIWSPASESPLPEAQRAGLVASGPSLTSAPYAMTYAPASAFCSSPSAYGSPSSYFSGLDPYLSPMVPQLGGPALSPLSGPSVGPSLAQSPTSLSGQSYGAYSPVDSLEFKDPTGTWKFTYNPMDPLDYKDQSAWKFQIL
# ETV5, sequence (P41161 whole entry): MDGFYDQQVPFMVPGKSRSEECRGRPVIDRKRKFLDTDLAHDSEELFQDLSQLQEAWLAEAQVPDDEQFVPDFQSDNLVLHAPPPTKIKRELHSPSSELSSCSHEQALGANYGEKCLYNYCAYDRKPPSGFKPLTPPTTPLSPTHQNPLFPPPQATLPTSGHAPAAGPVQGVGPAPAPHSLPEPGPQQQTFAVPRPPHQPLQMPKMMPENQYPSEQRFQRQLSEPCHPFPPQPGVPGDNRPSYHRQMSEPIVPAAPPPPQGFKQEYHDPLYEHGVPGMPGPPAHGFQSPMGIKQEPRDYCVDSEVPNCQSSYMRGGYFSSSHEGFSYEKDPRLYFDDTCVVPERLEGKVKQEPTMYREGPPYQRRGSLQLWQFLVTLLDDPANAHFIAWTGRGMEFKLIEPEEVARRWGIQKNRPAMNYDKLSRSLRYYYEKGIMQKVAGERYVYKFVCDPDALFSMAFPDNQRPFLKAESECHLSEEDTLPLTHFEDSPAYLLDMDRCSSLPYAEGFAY
sequence,measurement,setting,value
AGCTTT,binding signal,[1],"1.21 fold enrichment (6-mer frequency, TF over GST control)"
same,binding signal,[2],"1.2 fold enrichment (6-mer frequency, TF over GST control)"
same,binding signal,[3],"1.13 fold enrichment (6-mer frequency, TF over GST control)"
same,binding signal,[4],"1.12 fold enrichment (6-mer frequency, TF over GST control)"
same,binding signal,[5],"1.2 fold enrichment (6-mer frequency, TF over GST control)"
same,binding signal,[6],"1.11 fold enrichment (6-mer frequency, TF over GST control)"
same,binding signal,[7],"1.16 fold enrichment (6-mer frequency, TF over GST control)"
same,binding signal,[8],"1.04 fold enrichment (6-mer frequency, TF over GST control)"
same,binding signal,[9],"1.13 fold enrichment (6-mer frequency, TF over GST control)"
same,binding signal,[10],"1.08 fold enrichment (6-mer frequency, TF over GST control)"
same,binding signal,[11],"1.18 fold enrichment (6-mer frequency, TF over GST control)"
same,binding signal,[12],"1.43 fold enrichment (6-mer frequency, TF over GST control)"
same,binding signal,[13],"1.03 fold enrichment (6-mer frequency, TF over GST control)"
same,binding signal,[14],"1.15 fold enrichment (6-mer frequency, TF over GST control)"
same,binding signal,[15],"1.28 fold enrichment (6-mer frequency, TF over GST control)"
same,binding signal,[16],"1.23 fold enrichment (6-mer frequency, TF over GST control)"
same,binding signal,[17],"1.45 fold enrichment (6-mer frequency, TF over GST control)"
same,binding signal,[18],"1.81 fold enrichment (6-mer frequency, TF over GST control)"
same,binding signal,[19],"1.1 fold enrichment (6-mer frequency, TF over GST control)"
